Several values for one entry are separate records, joined by “and”; a condition that tells them apart may be missing. Identical values can stand only once. In all, about 420,000 compounds went through this assay and about 50,000 (12%) were called active. Not shown: some 26% with an inconclusive outcome. Calls come from the whole dose curve; as a rule, active = well fitted inhibition curve with a large enough effect; inconclusive = small, poorly fitted or top-dose-only effect; inactive = flat fitted curve, though single readings scatter. The list comes from a sample in which actives are over-represented; it also holds similar structures and randomly drawn compounds. The source holds several records for some structures; these can differ, active in one and inactive in another.
Assay: qHTS for Inhibitors of human tyrosyl-DNA phosphodiesterase 1 (TDP1): qHTS in cells in presence of CPT; note: nearly all actives have a fitted effect of over 55% in size
Conditions: chicken DT40 Tdp1-/-;hTDP1 cells + 20 nM CPT, ATP luminescence, 48 h; series mostly up to 46.2 µM; activity change, negative = growth inhibition: at the top concentration
Outline: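 Chicken DT40 Tdp1-/- cells stably complemented with human TDP1 were seeded at 400 cells/well in medium containing 20 nM camptothecin, exposed to pin-transferred compounds, and grown at 37 °C for at least 48 hr. Viability was read as ATP luminescence.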
% is set by controls: 0 for no effect and ±100 for the full control effect; potency is the fitted concentration of half-maximal effect.

SMILES | Potency | activity change, negative = growth inhibition
O=C(Cn1ccc2cc(S(=O)(=O)N3CCCC3)ccc21)NCc1ccccc1 |  | -16.2% (inactive)
CCCN=C1N(C)C[C@@H]2[C@@H]3C(=O)N(Cc4ccccc4)C(=O)[C@@H]3[C@](C)(C(=O)OC)N12 | inactive | 
CCOC(=O)C1=C(C)N(C[C@@H]2CC[C@@H](Cc3ccc(-c4ccccc4)cc3)O2)C(=O)NC1c1ccc([N+](=O)[O-])cc1 (stereo partly specified) | 23.1 µM (active) | 
O=C(COC(=O)c1n[nH]c2ccccc12)Nc1ccccc1Br |  | -3.17% (inactive)
CCc1ccnc(NC(=O)Nc2ccc(OCc3ccccc3)cc2)c1 |  | -10.7% (inactive)
CCOC(=O)C(C)Sc1nnc(CSc2nc3nc(C)cc(C)n3n2)o1 (stereo unspecified) |  | -6.12% (inactive)
COc1ccc(N2CCN(C(=O)c3ccc4c(Cl)c5c(nc4c3)CCCC5)CC2)cc1 | inactive and 20.6 µM (active) | 
Cc1cccc(NC(=S)NCc2ccc3[nH]c4c(c3c2)CCCC4)c1 | 23.1 µM (active) | 
O=C(Cc1coc2ccc3ccccc3c12)NCc1cccs1 |  | -27.8% (inactive)
S=C(NCCc1ccccc1)N1CCn2cccc2C1c1ccncc1 (stereo unspecified) | 18.4 µM (active) | 
CCn1cc(C(=O)NCCO)c(=O)c2cc(F)c(N3CCN(C)CC3)cc21 |  | -4.68% (inactive)
O=C(NCCCc1ccccc1)c1cc(COc2c(F)cccc2F)on1 |  | -17.7% (inactive)
COc1ccc(NC(=O)C(CC(C)C)NS(=O)(=O)c2ccc3c(c2)CCN3C(C)=O)cc1OC (stereo unspecified) |  | -13.4% (inactive)
CC(C)C(=O)NC(NC(=S)NC1CCS(=O)(=O)C1)C(Cl)(Cl)Cl (stereo unspecified) |  | -3.75% (inactive)
C/C(=N/OC(=O)c1ccc(Br)cc1)c1ccc(C)cc1 | inactive | 
CC(C)(C)c1nnc(N/N=C/c2ccc(O)cc2)n(N)c1=O |  | 17.2% (inactive)
COc1ccc(CNc2nc(NCc3ccc(OC)cc3)c3ncn(C4CCCC4)c3n2)cc1 | 3.26 µM (active) | 
CC(=O)c1sc(N/N=C/c2ccc(C(C)C)cc2)nc1C |  | -22.3% (inactive)
C=CCn1c(CNS(=O)(=O)c2ccc(Br)cc2)nnc1SC |  | -1.07% (inactive)
COc1ccc(NC(=O)CCN2CCCC2)c(OC)c1 |  | -15.2% (inactive)
Cc1ccc(-c2c3c(=O)n(C)c(=O)n(C)c3cn2-c2ccccc2O)cc1 |  | -1.44% (inactive)
COc1ccc(C(=O)NC(Cc2ccc(OC(=O)c3ccc(OC)cc3)cc2)C(=O)O)cc1 (stereo unspecified) |  | -1.18% (inactive)
CCC(=O)N1CCCC1(C)C(=O)Nc1ccc2c(c1)CCN2C(C)=O (stereo unspecified) |  | 2.65% (inactive)
COc1ccc(Cn2ccn(CC(=O)Nc3cc(C)ccc3C)c(=O)c2=O)cc1 |  | 15.1% (inactive)
CCC(Cc1ccccc1)NC(=O)C1CCCCC1 (stereo unspecified) |  | -15.5% (inactive)
CCCc1nc(SCC(=O)Nc2ccccc2OC)c2c(=O)n(C)c(=O)n(C)c2n1 | 14.6 µM (active) | 

SMILES | Potency | activity change, negative = growth inhibition
O=C(Nc1ccncc1)c1ccccc1[N+](=O)[O-] |  | -26.9% (inactive)
O=C(Cc1ccccc1)N1N=C(c2ccncc2)CC1(O)C(F)(F)F (stereo unspecified) |  | 4.64% (inactive)
CCCCNC(=O)CSc1nccn1Cc1ccccc1 |  | -14.5% (inactive)
CN(C)C(=O)CCc1ccc2c3c([nH]c2c1)[C@]1(C)[C@@H](C(=O)N2CCOCC2)C[C@H](CC(=O)NCCc2ccccn2)C(=O)N1CC3 |  | 14.2% (inactive)
CCOc1ccc(NS(=O)(=O)c2ccc(N)cc2)nn1 |  | -8.34% (inactive)
COc1cc(CNCCSc2nnnn2C)ccc1OCc1ccc(Cl)cc1Cl | 16.4 µM (active) | 
CCCCSc1nc2ccccc2[nH]1 |  | -15.7% (inactive)
Cc1cccc(C)c1NC(=O)c1ccc(CN2CCc3ccccc3C2)cc1 | 20.6 µM (active) | 
Cc1c(C(=O)O)nnn1-c1nonc1N |  | 4.76% (inactive)
Cc1noc(C)c1C(=O)OC(C)C(=O)Nc1ccc2c(c1)OCO2 (stereo unspecified) |  | -10.9% (inactive)
c1ccc(Cc2cc[n+](Cc3ccccc3)cc2)cc1 | 23.1 µM (active) | 
Cc1cnc(C(=O)OCc2c(C)cc(C(C)(C)C)cc2C)cn1 |  | -21.7% (inactive)
COc1cc(SC)ccc1C(=O)NCCOc1ccccc1Cl |  | -24.1% (inactive)
CC1CCCCN1S(=O)(=O)c1ccc(S(=O)(=O)N(CC(=O)Nc2ccccc2)Cc2cccs2)cc1 (stereo unspecified) | 25.9 µM (active) | 
CCCC(O)(CCC)C(=O)NN(C(=O)CCl)c1cccc(C)c1 | 4.61 µM (active) | 
Cc1c(C(=O)N(C)CCc2cnn(C)c2)oc2c(F)cccc12 |  | -4.88% (inactive)
Cc1c(CCC(=O)O)c(=O)oc2c(C)c(OCc3ccccc3Cl)ccc12 |  | 7.19% (inactive)
COc1ccc(NC(=O)CN(C)C(=O)CNC(=O)C2CCCCC2)cc1 |  | 4.05% (inactive)
CC(C)CN1C(=O)CN(S(C)(=O)=O)CC1(C)C(=O)NCc1ccccc1 (stereo unspecified) |  | -2.61% (inactive)
O=C(CCCn1c(SCC(=O)c2ccccc2)nc2ccccc2c1=O)NCC1CCCO1 (stereo unspecified) | 16.4 µM (active) | 
Cn1cccc1C(=O)OCC(=O)NCCc1ccccc1 |  | 6.72% (inactive)
CCSc1nc2sc3c(c2c(=O)[nH]1)CC(C)(C)OC3 |  | -6.76% (inactive)
Cn1c(=O)c2c(SCC(=O)N3CCc4ccccc43)nc(-c3ccc(Cl)cc3)nc2n(C)c1=O |  | -2.75% (inactive)
O=C(Nc1nnc(SCc2c(Cl)cccc2Cl)s1)c1cccc([N+](=O)[O-])c1 |  | -2.24% (inactive)
Cn1c(=O)cc(SCC(=O)N2CCCC2)c2cc(Cl)ccc21 |  | -6% (inactive)
